Screens as filed in PubChem BioAssay.
This is a sample that favours compounds with a hit; in the whole collection about 1.3% have one here.
NR5A2 inv ag = NR5A2 inverse agonism in reporter assay; O00482; HEK293T StAR-luciferase reporter, LRH-1 transfected, 24 h; inhibition, % at 3.6 µM; 360,000 tested, 0.13% active; AID 602396;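 active = inhibition above the mean inhibition of all tested compounds plus 3 SD, cut at about 73% in these data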;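 note: 0% = DMSO wells and 100% = reporter-only cells lacking LRH-1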
Gli-Sufu block = blocks Gli-Sufu signaling in a luciferase reporter; inhibition, % at 5 µM; 340,000 tested, 0.74% active; Sufu-KO-LIGHT fibroblasts, Gli luciferase reporter luminescence;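 active = inhibition above about 55%, limit read from the data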;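 note: 0% = DMSO-treated cells and 100% = wells with medium but no cells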
SRC3 inh = human NCOA3 inhibition; AID 588352; 360,000 tested, 0.17% active; HEK293 GAL4-SRC3 luciferase reporter, luminescence; inhibition, % at 3.6 µM; Q9Y6Q9;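 active = inhibition above a per-campaign cutoff, the mean of all compounds plus 3 SD, cut at about 60% in these data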;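 note: 0% = DMSO-treated cells and 100% = gossypol-treated cells at 36 µM; higher means less SRC3-driven luciferase light from the GAL4 reporter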
Target sequence (Q9Y6Q9 whole entry, looked up, the tested form may be a part): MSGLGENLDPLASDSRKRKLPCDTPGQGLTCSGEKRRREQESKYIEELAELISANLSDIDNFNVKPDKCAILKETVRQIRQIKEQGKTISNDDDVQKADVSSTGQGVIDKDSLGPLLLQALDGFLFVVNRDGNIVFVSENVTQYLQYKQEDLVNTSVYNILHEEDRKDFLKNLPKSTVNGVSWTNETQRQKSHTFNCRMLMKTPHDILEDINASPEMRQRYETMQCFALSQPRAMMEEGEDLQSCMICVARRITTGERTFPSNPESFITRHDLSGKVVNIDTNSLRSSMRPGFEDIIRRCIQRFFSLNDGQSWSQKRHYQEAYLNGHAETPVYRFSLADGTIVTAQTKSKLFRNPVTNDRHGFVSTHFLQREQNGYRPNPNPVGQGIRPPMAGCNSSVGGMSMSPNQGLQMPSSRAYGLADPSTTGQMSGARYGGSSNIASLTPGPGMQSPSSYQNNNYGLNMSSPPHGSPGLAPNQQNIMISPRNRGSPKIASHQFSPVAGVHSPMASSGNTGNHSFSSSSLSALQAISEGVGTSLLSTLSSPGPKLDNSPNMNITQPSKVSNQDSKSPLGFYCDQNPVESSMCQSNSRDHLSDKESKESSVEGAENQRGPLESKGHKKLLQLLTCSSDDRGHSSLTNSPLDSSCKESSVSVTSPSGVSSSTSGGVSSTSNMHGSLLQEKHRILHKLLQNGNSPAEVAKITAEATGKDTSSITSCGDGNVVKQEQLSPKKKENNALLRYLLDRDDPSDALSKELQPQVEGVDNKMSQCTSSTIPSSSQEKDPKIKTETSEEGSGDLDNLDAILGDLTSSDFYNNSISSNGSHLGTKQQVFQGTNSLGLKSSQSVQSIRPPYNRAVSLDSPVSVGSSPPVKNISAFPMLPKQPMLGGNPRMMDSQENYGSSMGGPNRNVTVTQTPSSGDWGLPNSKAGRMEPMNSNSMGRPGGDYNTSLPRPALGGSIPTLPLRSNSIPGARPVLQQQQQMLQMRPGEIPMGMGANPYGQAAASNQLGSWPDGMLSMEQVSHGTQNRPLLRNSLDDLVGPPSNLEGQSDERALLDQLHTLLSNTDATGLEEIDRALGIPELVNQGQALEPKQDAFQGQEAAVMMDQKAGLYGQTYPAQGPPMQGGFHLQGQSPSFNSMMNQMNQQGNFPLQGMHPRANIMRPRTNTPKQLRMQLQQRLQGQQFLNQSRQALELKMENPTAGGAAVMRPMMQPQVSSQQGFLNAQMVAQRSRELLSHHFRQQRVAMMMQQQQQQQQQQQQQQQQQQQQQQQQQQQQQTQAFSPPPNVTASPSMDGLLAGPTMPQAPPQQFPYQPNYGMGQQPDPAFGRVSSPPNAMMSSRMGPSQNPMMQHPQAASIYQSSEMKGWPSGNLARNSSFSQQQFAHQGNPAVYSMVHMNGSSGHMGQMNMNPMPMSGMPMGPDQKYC
NCOA1 inh = inhibits human SRC1 coactivator; HEK293 GAL4-SRC1 luciferase reporter, luminescence; inhibition, % at 3.6 µM; 360,000 tested, 0.12% active; AID 588354;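 active = inhibition above the campaign mean plus 3 SD, with each screening campaign given its own cutoff, cut at about 60% in these data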;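 note: 0% = DMSO treated cells and 100% = gossypol at 36 µM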
SRC2 inh = human SRC2 (NCOA2) inhibition; inhibition, % at 9 µM; 370,000 tested, 0.17% active; HEK293 GAL4-SRC2 luciferase reporter, luminescence; Q15596;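 active = inhibition above the mean inhibition of all tested compounds plus 3 SD, set per campaign, cut at about 52% in these data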;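 note: 0% = DMSO treated cells and 100% = cells given Gossypol at 36 µM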
NR2F2 inh = inhibitors of human COUP-TFII (NR2F2). inhibition, % at 8.6 µM. 370,000 tested, 0.7% active. HEK293T NGFI-A luciferase reporter, luminescence. P24468. AID 686940;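 active = inhibition above a per-plate cutoff, mean inhibition of test wells between control levels plus 3 SD, cut at about 38% in these data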;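 note: cells cotransfected with COUP-TFII expression vector driving the NGFI-A reporter; 0% = median of COUP-TF2 test wells and 100% = reporter-only cells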
Gli-Sufu confirm = Gli-SUFU antagonism confirmation, single concentration | shares compounds with Gli-Sufu block | Sufu-KO-LIGHT cells, Gli luciferase reporter, luminescence | inhibition, % at 5 µM | 2,500 tested, 40% active;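 active = mean inhibition at 5 µM reaching about 45%, limit read from the data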;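 note: plate controls were DMSO-treated cells for no effect and wells lacking cells for full effect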
Gli cytotox = counter-screen for Gli-SUFU antagonists: cytotoxicity; 2,500 tested, 32% active; AID 651994; cytotoxicity, % at 5 µM; shares compounds with Gli-Sufu block; Sufu-KO-LIGHT cells cytotoxicity, ATP luminescence;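 active = mean cytotoxicity at 5 µM above about 25%, limit read from the data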;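 note: cells exposed to compound overnight for roughly 16 to 18 hours; plate controls were DMSO wells with cells for no effect and medium without cells for full effect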
Wnt3a cs = Wnt3a reporter inhibition counter-screen | 2,500 tested, 20% active | inhibition, % at 6.25 µM | Wnt-LIGHT cells, Wnt3a-driven luciferase reporter, luminescence | shares compounds with Gli-Sufu block;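 active = mean inhibition above about 25%, limit read from the data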
Active calls of the source: *; x = no result given.

SMILES | NR5A2 inv ag | Gli-Sufu block | SRC3 inh | NCOA1 inh | SRC2 inh | NR2F2 inh | Gli-Sufu confirm | Gli cytotox | Wnt3a cs
CCN(CC(=O)Nc1c(F)cccc1F)C(=O)c1cc(S(=O)(=O)N(C)C)ccc1N1CCCC1 | 5 | 13 | 2 | 0 | 17 | -9 | x | x | x
CCN(CC)S(=O)(=O)c1cccc(NC(=O)CNc2cccc(S(=O)(=O)N3CCOCC3)c2)c1 | 41 | 63* | 28 | 27 | x | x | 69* | 25* | 29*
Cc1cc[n+](C(C)C(=O)c2ccc(-c3ccccc3)cc2)cc1 (stereo unspecified) | 37 | 82* | 34 | 8 | 2 | 35 | 75* | 27* | -12
COc1ccc(CCN(C(=O)C(F)(F)F)C(C(=O)NC2CCCC2)c2cccs2)cc1 (stereo unspecified) | -6 | 51 | 12 | 6 | 11 | 12 | 10 | 21 | -10
Cc1cc2c(cc(C(=O)OCC(=O)NCc3cccs3)n2C(C)C)o1 | 12 | 50 | -8 | -2 | x | x | 31 | 56* | -36
O=C(/C=C/c1ccco1)Nc1nc(-c2ccccc2)cs1 | -42 | -19 | -18 | -23 | -3 | -17 | x | x | x
NC(=O)c1ccc(N2CCN(c3ccccc3F)CC2)c([N+](=O)[O-])c1 | -8 | 57* | 13 | 15 | 27 | 3 | 21 | 13 | -7
COc1ccc(F)cc1COc1nc(C)nc2ccccc12 | 9 | 61* | 2 | -39 | -8 | -4 | 19 | 9 | 11
Cc1cc(C)c2nc(NNC(=O)c3ccc(S(=O)(=O)N4CCc5ccccc5C4)cc3)sc2c1 | 23 | 2 | 19 | 37 | 28 | -17 | x | x | x
N#Cc1c(-c2ccccc2)cc(C2CC2)nc1N | 3 | 50 | -8 | -10 | -18 | -8 | 22 | 24 | -14
O=C(C(=O)N1CCN(S(=O)(=O)c2cccc3ccccc23)CC1)c1cccc(C(F)(F)F)c1 | x | x | x | x | 18 | 1 | x | x | x
COc1ccc(Cc2n[nH]c(=S)o2)cc1 | 11 | 55 | -14 | -16 | 2 | -24 | 19 | 1 | -4
CCn1c(=O)n(CC)c2cc(N3CCCC3)c(NC(=O)c3ccccc3OC)cc21 | 31 | 20 | 8 | 25 | 20 | 32 | x | x | x
O=C(NCCc1ccc(F)cc1)c1ccc2c(=O)n3c(nc2c1)CCC3 | -95 | 96* | -57 | -16 | -71 | -13 | -8 | 14 | -114
CC(=O)N(C)c1cccc(-c2ccc3nnc(C)n3n2)c1 | 0 | 56* | 7 | 2 | 2 | -5 | 16 | 2 | 23
COc1ccccc1CCNC(=O)CNC(=O)c1ccc2ccccc2c1 | -11 | 57* | -1 | 2 | 5 | 21 | 9 | 9 | -27
CC(=O)N1c2ccc(S(=O)(=O)N3CCC(C(=O)N4CCCCC4)CC3)cc2CC1C (stereo unspecified) | 12 | 55 | 26 | -24 | 3 | 12 | 49* | 24 | -5
Cc1ccc(C)c(NC(=S)NC2CC3CCC(C2)N3Cc2ccco2)c1 (stereo unspecified) | 17 | 76* | 6 | -3 | -21 | 23 | 32 | 0 | 4
O=C(O)Cc1csc(Nc2cccc(Cl)c2)n1 | -18 | 69* | -2 | -21 | -15 | -9 | 13 | 20 | -31
Cc1cc(C(=O)CN2CCC(C)CC2)c(C)n1-c1ccccc1F | -2 | 70* | 18 | 12 | -4 | 17 | 76* | 34* | 83*
O=C(OCC#CCSc1nnc(-c2cccc3ccccc23)o1)C1CCC1 | x | x | x | x | x | -8 | x | x | x
COc1cc(-c2c(-c3cc(OC)c(OC)c(OC)c3)noc2C)ccc1F | x | 51 | x | x | 24 | -97 | 67* | 65* | 0
COc1ccc(N/C=C(\C#N)S(=O)(=O)c2ccc(Cl)cc2)c(OC)c1 | -10 | 65* | -16 | 16 | 4 | 9 | 14 | -8 | 0
CCOc1ccc(Oc2c(Cl)cnn(Cc3cccc4ccccc34)c2=O)cc1 | x | x | x | x | 6 | 28 | x | x | x
Cc1ccc(/C=C2\SC(=S)N(c3cccnc3)C2=O)o1 | 8 | 12 | -9 | 6 | -12 | -1 | x | x | x
SMILES | NR5A2 inv ag | Gli-Sufu block | SRC3 inh | NCOA1 inh | SRC2 inh | NR2F2 inh | Gli-Sufu confirm | Gli cytotox | Wnt3a cs
CC(=O)N1CCc2cc(S(=O)(=O)NCCC(=O)NCc3ccc(Cl)cc3)ccc21 | x | x | x | x | 11 | 20 | x | x | x
COc1ccc(-n2cc(COC(=O)NCCc3c[nH]c4ccccc34)nn2)cc1 | x | x | x | x | 18 | -1 | x | x | x
N#Cc1cccc(NC(=O)OCCN2C(=O)CCC23CCC(c2ccc(Cl)cc2)CC3)c1 (stereo unspecified) | x | x | x | x | 2 | -7 | x | x | x
O=C1N2Cc3ccccc3C2CS(=O)(=O)N1Cc1ccccc1 (stereo unspecified) | x | x | x | x | -51 | -14 | x | x | x
CC(C)c1ccc(Nc2nc(CC(=O)O)cs2)cc1 | -151 | -95 | -83 | -97 | -69 | -61 | x | x | x
COC(=O)[C@H](CC(C)C)N1Cc2nnn(Cc3ccccc3)c2-c2ccccc2S1(=O)=O | x | x | x | x | 15 | -1 | x | x | x
Cc1ccc2c(c1)CCCN2C(=O)CCc1nc2ccccc2c(=O)[nH]1 | 8 | 90* | 8 | 4 | 21 | -17 | 22 | 55* | -12
COc1ccc(-c2c(NC(C)=O)n(C)c3ccccc3c2=O)cc1 | 8 | 100* | 7 | -10 | -20 | 1 | 11 | 22 | -22
S=c1[nH]nc(-c2cc(-c3ccccc3)n[nH]2)n1N=Cc1c[nH]c2ccccc12 | x | x | x | x | -26 | -35 | x | x | x
COCCNc1nc2c(c(=O)n(C)c(=O)n2C)n1Cc1cccc(C(F)(F)F)c1 | 6 | 68* | -1 | 0 | -3 | 9 | 71* | 29* | 28*
CN1/C(=C\C=N\NC(=O)c2ccc(O)cc2)C(C)(C)c2ccccc21 | -10 | 76* | 16 | 10 | -22 | -7 | 65* | 25* | 12
O=S(=O)(NCc1cn2ccsc2n1)c1cccs1 | -10 | 14 | -11 | -27 | -18 | -6 | x | x | x
O=C(Cc1ccc(N2CCNC2=O)cc1)N1CCCC(Nc2ccc(F)c(F)c2)C1 (stereo unspecified) | 25 | -3 | 12 | 17 | 21 | 5 | x | x | x
CCN(CC)C(=O)CC[C@@H]1CC[C@]2(CCCN(C(=O)c3ccno3)C2)O1 | x | x | x | x | -37 | -8 | x | x | x
CCC(NC(=O)NCc1ccc2c(c1)OCO2)(C(F)(F)F)C(F)(F)F | 8 | -8 | 20 | 13 | 9 | 0 | x | x | x
CCCC1C(=O)Nc2ccccc2N1C(=O)c1cccc(C)c1 (stereo unspecified) | 4 | 71* | 1 | 4 | 4 | -5 | 16 | 17 | -1
